Bioassay records: PubChem, several laboratories
Shown are actives, neighbours in structure and some others; about 5.2% of the full set was active somewhere.
APOBEC3G inh = inhibitors of human APOBEC3G DNA deaminase. Q9HC16. recombinant A3G, ssDNA deamination FAM/TAMRA fluorescence. inhibition, % at 20 µM. 330,000 tested, 0.28% active. AID 493012;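 active = inhibition of at least 40% at 20 µM, with no more than 30% in the related APOBEC3A deaminase screen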
APOBEC3A inh = inhibitors of human APOBEC3A DNA deaminase; recombinant A3A, FAM/TAMRA ssDNA deamination fluorescence; inhibition, % at 20 µM; 330,000 tested, 0.41% active;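 active = at least 40% inhibition at 20 µM here, with at most 30% in a related deaminase screen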
Target sequence (P31941 whole entry, looked up): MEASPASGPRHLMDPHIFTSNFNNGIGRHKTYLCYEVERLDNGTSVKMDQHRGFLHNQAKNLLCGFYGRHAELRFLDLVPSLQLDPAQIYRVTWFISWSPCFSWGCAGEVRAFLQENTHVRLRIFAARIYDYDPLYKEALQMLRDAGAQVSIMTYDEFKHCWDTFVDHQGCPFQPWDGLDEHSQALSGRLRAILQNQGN
Yeast superoxide = yeast age-related superoxide inhibition as caloric restriction mimetic | 330,000 tested, 0.18% active | superoxide response (% of plate mean), % at 10 µM | S. cerevisiae aged cells, superoxide DHE fluorescence; stronger effect = lower value;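 active = superoxide response under a set limit, about three screen SD below normal, cut at about 65% in these data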;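 note: yeast aged for seven days with compound at 30 °C before DHE staining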
M18AAP inhibitor = blocks P. falciparum M18 aspartyl aminopeptidase; 290,000 tested, 1.2% active; recombinant PfM18AAP, H-Glu-NHMec fluorogenic cleavage; AID 1822; inhibition, % at 7.35 µM;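 active = inhibition above the campaign mean inhibition over all tested compounds plus 3 SD, cut at about 28% in these data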
ALR H2O2 inh = human ALR oxidase inhibition via reduced H2O2 | P55789 | purified ALR, DTT oxidation, H2O2 HRP-luminol luminescence | 290,000 tested, 3.8% active | inhibition, % (no concentration beside the values);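 active = mean replicate inhibition above about 79%, with every replicate also reaching it, limit read from the data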
Target sequence (P55789 whole entry, looked up): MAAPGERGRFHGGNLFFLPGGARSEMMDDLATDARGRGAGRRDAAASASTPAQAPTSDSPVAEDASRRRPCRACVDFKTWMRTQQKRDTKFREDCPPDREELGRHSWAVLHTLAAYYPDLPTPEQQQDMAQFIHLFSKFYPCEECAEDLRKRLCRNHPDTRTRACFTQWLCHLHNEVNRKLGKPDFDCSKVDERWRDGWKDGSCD
NRP1-CendR mod = modulators of CendR peptide binding to human neuropilin-1; O14786; FAM-RPARPAR peptide binding to NRP-1, fluorescence polarization; inhibition, % at 25 µM; 360,000 tested, 0.85% active;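 active = inhibition or corrected inhibition above about 18%, plus a signal ratio from 0.5 to 1.5, limit read from the data, passing the limit was not always enough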
Each line names hits and unclear results; the compound was inactive in the other large screens.

COC(=O)Nc1ccc2c(c1)Nc1ccccc1CC2	ALR H2O2 inh 98
O=C(c1n[nH]c2ccccc12)N1CCN(S(=O)(=O)c2ccc3ccccc3c2)CC1	NRP1-CendR mod 47
Cn1c(Cn2c(=O)sc3ccccc32)nnc1SCC(=O)N1CCN(c2ccccc2)CC1	NRP1-CendR mod 27
CCN1CCc2c(sc(N)c2C#N)C1	none (no result: ALR H2O2 inh)
O=C(CN1CCN(c2ccccn2)CC1)Nc1ccc(OCc2ccccc2)cc1	none
Cc1nnc(SCC(=O)Nc2nc(-c3ccccc3)cs2)n1N	none
CN(C)[C@@H]1C(=O)C(C(=O)NCN2CCCC2)=C(O)[C@@]2(O)C(=O)C3=C(O)c4c(O)cccc4[C@@](C)(O)C3CC12 (stereo partly drawn)	M18AAP inhibitor 28 (no result: APOBEC3G inh, APOBEC3A inh, Yeast superoxide, ALR H2O2 inh, NRP1-CendR mod)
O=c1c2sc3ccccc3c2[nH]c(=S)n1CCN1CCOCC1	ALR H2O2 inh 95.9
O=C(NCC(=O)N1CCN(c2ccccc2O)CC1)c1ccc(Br)o1	ALR H2O2 inh 98.7 (no result: M18AAP inhibitor)
O=C(CCn1c(=S)[nH]c2ccccc2c1=O)N1CCOCC1	ALR H2O2 inh 85.4
CCOC(=O)C1CCCN(C(=O)c2cc3nc(-c4ccc5c(c4)OCO5)cc(C(F)(F)F)n3n2)C1 (stereo not drawn)	none
CC12C=CC(=O)C=C1CCC1C3CCC(O)(C(=O)CO)C3(C)CC3OC312 (stereo not drawn)	none
O=C1CCCN1c1ccc(CNS(=O)(=O)c2ccc(F)cc2)cc1	none
CCn1c(NCc2ccc(N(C)C)cc2)nc2ccccc21	none
CC(=O)c1ccc(NC(=O)CNCc2cccs2)cc1	none (no result: ALR H2O2 inh)
CNc1nn(-c2cccc(Cl)c2)nc1N	ALR H2O2 inh 98.7
CC1(C)Cc2c(cnn2-c2cccc(F)c2)C(NC(=O)c2ccc(=O)[nH]n2)C1 (stereo not drawn)	ALR H2O2 inh 92
O=C(Nc1cccc2ccccc12)N1CCN(c2ccccc2)CC1	none (no result: ALR H2O2 inh)
COc1cccc(N2CCN(C(=S)NCc3ccco3)CC2)c1	ALR H2O2 inh 87
C/C(=N\NC(=O)CO/N=C(\C)c1cccs1)c1ccc(N)cc1	none
CCOc1ccc2nc(/N=C/c3c(C)[nH]n(-c4ccc(C)cc4)c3=O)sc2c1	none
CCCCN(CCCNC(=O)C1CCCN(S(=O)(=O)CCC)C1)Cc1ccccc1 (stereo not drawn)	none (no result: ALR H2O2 inh)
O=C1CSC(=S)N1/N=C/C=C/c1ccccc1	M18AAP inhibitor 54
NNc1cc([N+](=O)[O-])cc2c1C(=O)N(Cc1ccccc1)S2=O (stereo not drawn)	M18AAP inhibitor 42
COc1cc(/C=C2\C(=N)N3N=C(S(C)(=O)=O)SC3=NC2=O)ccc1OS(=O)(=O)c1ccccc1	ALR H2O2 inh 91 (no result: NRP1-CendR mod)
O=C(CSC1=NCCS1)Nc1ccc(S(=O)(=O)N2CCCCCC2)cc1	ALR H2O2 inh 98
C/C(=N\n1c(C)nc2ccccc2c1=O)c1ccc(C)o1	none (no result: ALR H2O2 inh)
Cc1ccccc1NC(=O)C1CCN(S(=O)(=O)c2cccs2)CC1	none
O=C1CC(C(=O)Nc2ccc(F)cc2)S/C(=N\N=C\c2ccco2)N1 (stereo not drawn)	ALR H2O2 inh 96
O=C(CN1CCC(C(=O)c2ccc3c(c2)OCCO3)CC1)NC1CCCC1	none
Cc1ccc(NC(=O)CSCC#N)cc1Cl	ALR H2O2 inh 99
O=C(CC(SCCO)c1ccc(F)cc1)c1ccco1 (stereo not drawn)	ALR H2O2 inh 89
COC(=O)c1ccc(NC(=O)CSc2ccccc2)cc1	none
Cc1oc(-c2ccccc2F)nc1CS(=O)CC(=O)NC1CC1 (stereo not drawn)	ALR H2O2 inh 99
O=C(NCCCn1ccnc1)/C(=C/c1ccccc1)NC(=O)c1ccccc1	none
Cn1c(-c2ccc3c(c2)OCO3)cnc1NCc1cccc(O)c1	ALR H2O2 inh 88
Cc1oc(-c2ccccc2F)nc1CSCC(=O)NC1CC1	none
Cc1cc(C)nc(-n2nc(C)c(Br)c2Nc2ccc(Br)cc2)n1	none
COc1ccccc1Nc1nnc(SCC(=O)Nc2cc(C)on2)s1	none
Cc1ccc(NC(=O)CSc2nnc(C)c(=O)n2N)cc1	none
CC(=O)c1ccc(NC(=O)CSc2nc(N3CCOCC3)nc(N3CCOCC3)n2)cc1	none
O=C(Cc1ccc(-n2cccc2)cc1)N1CCc2ccccc21	none (no result: ALR H2O2 inh)
CCOC(=O)C1(Cc2cccc(OC)c2)CCN(Cc2cccn2-c2nccs2)CC1	none
CCN(CC)c1ccc(/C=C2/C(=O)c3ccc(C(=O)O)cc3C2=O)cc1	ALR H2O2 inh 98 (no result: APOBEC3G inh, APOBEC3A inh)
COc1cc(/C=N\NC(=O)c2ccc(Cn3nc([N+](=O)[O-])c(Cl)c3C)o2)ccc1O	ALR H2O2 inh 95
O=C1OC(/C(=C\Nc2ccc(F)cc2F)[N+](=O)[O-])c2ccccc21 (stereo not drawn)	M18AAP inhibitor 47, ALR H2O2 inh 97
CCCCOc1ccc(CSCCN=C(N)N)cc1	NRP1-CendR mod 39.7 (no result: Yeast superoxide, ALR H2O2 inh)
COc1ccc2[nH]c(C(=O)O)c(CCN3C(=O)c4ccc(C(=O)O)cc4C3=O)c2c1	none
O=C(NC(=S)Nc1cccc(Cl)c1N1CCCCC1)c1cccs1	none
COc1ccc(-c2nc(CS(=O)CC(=O)NCCc3ccc(C)cc3)c(C)o2)cc1OC (stereo not drawn)	ALR H2O2 inh 99
O=C(Cc1cccc2ccccc12)OCn1nnc2ccccc2c1=O	none
CC(C)(C)C(=O)CN1CCN(S(=O)(=O)c2ccc(F)cc2)CC1	none (no result: ALR H2O2 inh)
CCOC(=O)c1cc(CC)sc1NC(=O)Cc1ccsc1	NRP1-CendR mod 22
Cc1ccc(NC(=S)NNC(=O)c2nn(C)cc2Cl)cc1	ALR H2O2 inh 91
CC(C)n1c(CN(C)c2ccccc2)nc2ccccc21	ALR H2O2 inh 97
COc1ccc(Cl)cc1NCCC(O)c1ccc(F)cc1 (stereo not drawn)	ALR H2O2 inh 99
CCOC(=O)/C(C#N)=C/c1cc2cc(C)c(C)cc2nc1Cl	none
C=CCSc1nc2c(C(=O)OCC)nnn2c2ccccc12	none (no result: APOBEC3G inh, APOBEC3A inh)
CCCc1cc(=O)[nH]c(SCC(=O)Nc2nc(-c3ccccc3)cs2)n1	ALR H2O2 inh 98.8
CNc1nnc(CSc2nc3ccccc3s2)s1	ALR H2O2 inh 98.8
C#CCNC(=O)C1=C[C@H](C2CCCCC2)C[C@H](OCc2ccc(CO)cc2)O1	none
CCOc1ccc(-n2nc3ccc(NC(=O)c4ccc5c(c4)OCCO5)cc3n2)cc1	none
Cc1cccc(NC(=O)CN2C(=O)S/C(=C\c3ccc(-c4cccc(C(=O)O)c4C)o3)C2=O)c1	none (no result: NRP1-CendR mod)
